From PubChem BioAssay (EPA / NIEHS)
Results filed as inconclusive are left out. The source made the active and inactive calls. How the source made its calls: active means hit-call score of the fitted dose curve at least 0.9, where 1 is the maximum; inconclusive means response in the unintended direction; inactive means score below 0.9.

molecular target: Androgen receptor (Homo sapiens) (UniProt P10275); experiment: ATG_AR_TRANS: Attagene TRANS-FACTORIAL HepG2 Assay for human Androgen Receptor (AR) (AID 2282973); settings: HepG2 Attagene TRANS-FACTORIAL AR reporter transcription
Sequence (P10275 whole entry, looked up, the tested form may be a part): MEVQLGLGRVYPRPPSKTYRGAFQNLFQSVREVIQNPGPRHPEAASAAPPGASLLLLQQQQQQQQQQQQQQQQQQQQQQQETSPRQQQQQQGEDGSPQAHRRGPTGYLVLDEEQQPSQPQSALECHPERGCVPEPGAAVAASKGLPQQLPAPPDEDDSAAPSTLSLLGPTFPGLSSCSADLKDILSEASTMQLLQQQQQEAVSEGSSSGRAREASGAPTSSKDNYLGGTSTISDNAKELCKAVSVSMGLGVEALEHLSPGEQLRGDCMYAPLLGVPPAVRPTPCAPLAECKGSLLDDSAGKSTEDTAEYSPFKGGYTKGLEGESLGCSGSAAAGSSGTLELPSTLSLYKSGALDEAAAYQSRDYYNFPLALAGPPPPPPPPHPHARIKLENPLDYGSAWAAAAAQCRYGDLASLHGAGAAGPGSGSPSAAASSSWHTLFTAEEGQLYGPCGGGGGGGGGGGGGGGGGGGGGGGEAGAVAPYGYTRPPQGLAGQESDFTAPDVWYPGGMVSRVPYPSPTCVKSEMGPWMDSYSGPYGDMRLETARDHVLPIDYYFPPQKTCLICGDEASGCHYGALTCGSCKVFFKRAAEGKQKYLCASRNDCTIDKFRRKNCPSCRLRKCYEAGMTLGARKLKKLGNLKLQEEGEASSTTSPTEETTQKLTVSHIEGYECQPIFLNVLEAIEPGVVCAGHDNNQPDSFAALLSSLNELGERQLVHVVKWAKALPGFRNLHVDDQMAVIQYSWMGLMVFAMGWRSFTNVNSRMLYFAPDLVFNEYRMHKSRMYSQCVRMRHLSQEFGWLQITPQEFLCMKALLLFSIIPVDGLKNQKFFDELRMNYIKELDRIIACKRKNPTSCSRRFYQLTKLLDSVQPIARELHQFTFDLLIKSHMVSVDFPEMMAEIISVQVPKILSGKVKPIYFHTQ
Summary of the method: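 HepG2 cells transiently transfected with multiplexed GAL4-UAS reporter units and chimeric NR-Gal4 fusion; 24 h compound exposure. Reporter mRNA measured by RT-PCR, 6-FAM labelling, HpaI digestion and capillary electrophoresis; gain-of-signal fitted relative to DMSO baseline.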

SMILES | outcome
CC(C)CC(=O)CC(C)CC(C)C (stereo not given) | inactive
O=C(O)Cc1ccccc1Nc1c(Cl)cccc1Cl | inactive
NC(=NCCCCCCN=C(N)/N=C(\N)Nc1ccc(Cl)cc1)/N=C(\N)Nc1ccc(Cl)cc1 | inactive
Clc1cccnc1 | inactive
C=C(C)[C@@H]1CC=C(C)C(=O)C1 | inactive
CC(CC=O)CCCC(C)(C)O (stereo not given) | inactive
CCCCC(CC)COC(=O)/C=C/c1ccc(OC)cc1 (stereo not given) | inactive
C=CCOC(=O)/C=C\C(=O)OCC=C | inactive
CCCCCCCCCc1ccc(OCCO)cc1 | inactive
OCc1c[nH]c2ccccc12 | inactive
O=C1CC2CC1C1CCCC21 (stereo not given) | inactive
C=CCOCC(CO)(CO)CO | inactive
O=S(=O)(O)c1ccc(Nc2nc(Nc3ccc(C=Cc4ccc(Nc5nc(Nc6ccc(S(=O)(=O)O)cc6)nc(N(CCO)CCO)n5)cc4S(=O)(=O)O)c(S(=O)(=O)O)c3)nc(N(CCO)CCO)n2)cc1 | inactive
O=CC(F)(F)C(F)(F)C(F)(F)F | inactive
CCCCCCCCCCCCCC[P+](CCCC)(CCCC)CCCC | inactive
COCC(C)N (stereo not given) | inactive
CCc1c(C)cc(N)c(CC)c1N | inactive
FC(F)(F)C(F)(F)C(F)(F)Br | inactive
O=C(C=C(O)C(F)(F)F)C(F)(F)F | inactive
C=CC(=O)OCCOC1C2CCC1C1CC=CC12 (stereo not given) | inactive

SMILES | outcome
NCC(F)(F)C(F)(F)C(F)(F)C(F)(F)C(F)(F)C(F)(F)C(F)(F)C(F)(F)F | inactive
c1cc[nH]c1 | inactive
CCCCCCCCCCOC(=O)c1ccccc1C(=O)OCCCCCCCC | inactive
N#CSCSc1nc2ccccc2s1 | inactive
CC1(C)[C@H](C=C(Cl)Cl)[C@H]1C(=O)OCc1cccc(Oc2ccccc2)c1 | inactive
C[Si]1(C)O[Si](C)(C)O[Si](C)(C)O1 | inactive
C[C@H]1O[C@@H](O[C@H]2[C@@H](O)C[C@H](O[C@H]3[C@@H](O)C[C@H](O[C@H]4CC[C@@]5(C)[C@H](CC[C@@H]6[C@@H]5C[C@@H](O)[C@]5(C)[C@@H](C7=CC(=O)OC7)CC[C@]65O)C4)O[C@@H]3C)O[C@@H]2C)C[C@H](O)[C@@H]1O | inactive
C[N+](C)(CCCNS(=O)(=O)CCC(F)(F)C(F)(F)C(F)(F)C(F)(F)C(F)(F)C(F)(F)F)CC(=O)[O-] | inactive
CCCCOCCOCCOCc1cc2c(cc1CCC)OCO2 | inactive
O=C1OC(=O)c2cc(Oc3ccc4c(c3)C(=O)OC4=O)ccc21 | inactive
CCC(=O)C1CC(C(C)C)CC=C1C (stereo not given) | inactive
CCC1(C)C(=O)N(Cl)C(=O)N1Cl (stereo not given) | inactive
Cc1ccc(C2OC[C@@H]3OC(c4ccc(C)cc4)O[C@H]([C@H](O)CO)[C@@H]3O2)cc1 (stereo not given in full) | inactive
O=C1CCCCC1 | inactive
Nc1c(Cl)cc(Cl)cc1[N+](=O)[O-] | inactive
CC1(C)CCC(C)(C)c2cc(C(=O)Nc3ccc(C(=O)O)cc3)ccc21 | inactive
Cc1ccc2ccc3ccc(C)cc3c2c1 | inactive
CC(=O)N(C)C | inactive
O=C1C=CC(=O)N1c1ccccc1 | inactive
O=C(O)CCCCCCCCCC(=O)O | inactive
